Data published in the supplement of paper PMC6555819.

Legend:
Experiment in all cases: PBM binding z-score (relative to random genomic background probes); higher = stronger binding; sequences stand for … in GC…GCGATTGACAGCGTAGAATGAAGG
[1] = tested on: FXR:RXRa (NR concentration 270 nM, RXRa partner concentration 90 nM)
Outline: (§1)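 For binding z-scores, the reference was random background probes on custom Agilent 4×180K protein-binding microarrays. These arrays were incubated 1 h with ligand-free nuclear receptor dimers in PBS pH 7.4, 2% milk, 0.02% Triton X-100, 1 mM DTT, 0.2 mg/mL BSA and 0.4 mg/ml salmon testes DNA. Fluorescence was scanned after antibody detection of each partner (one per run) and regression-normalized.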

[2] = tested on: LXRa:RXRa (NR concentration 270 nM, RXRa partner concentration 90 nM)
Outline: as §1

[3] = tested on: LXRa homodimer (NR concentration 270 nM)
Outline: as §1

[4] = tested on: LXRb:RXRa (NR concentration 270 nM, RXRa partner concentration 90 nM)
Outline: as §1

[5] = tested on: LXRb homodimer (NR concentration 270 nM)
Outline: as §1

[6] = tested on: PPARa:RXRa (NR concentration 270 nM, RXRa partner concentration 90 nM)
Outline: as §1

[7] = tested on: PPARg:RXRa (NR concentration 180 nM, RXRa partner concentration 90 nM)
Outline: as §1

[8] = tested on: PPARg:RXRa 270nM:90nM, anti-RXR (NR concentration 270 nM, RXRa partner concentration 90 nM)
Outline: as §1

[9] = tested on: PPARg:RXRa 30nM:10nM, anti-RXR (NR concentration 30 nM, RXRa partner concentration 10 nM)
Outline: as §1

[10] = tested on: PPARg:RXRa 90nM:30nM, anti-RXR (NR concentration 90 nM, RXRa partner concentration 30 nM)
Outline: as §1

[11] = tested on: PPARg:RXRa DBDmut IVT, anti-RXR (DBD mutation: RXRa K156A/R161A, NR concentration 270 nM, RXRa partner concentration 90 nM)
Outline: as §1

[12] = tested on: PPARg:RXRa IVT, anti-PPARg (NR concentration 270 nM, RXRa partner concentration 90 nM)
Outline: as §1

[13] = tested on: PPARg DBDmut:RXRa IVT, anti-PPARg (DBD mutation: PPARg1 K132A/R137A, NR concentration 270 nM, RXRa partner concentration 90 nM)
Outline: as §1

[14] = tested on: PPARg DBDmut IVT, anti-PPARg (DBD mutation: PPARg1 K132A/R137A, NR concentration 270 nM)
Outline: as §1

[15] = tested on: PPARg homodimer (NR concentration 180 nM)
Outline: as §1

[16] = tested on: PXR:RXRa (NR concentration 270 nM, RXRa partner concentration 90 nM)
Outline: as §1

[17] = tested on: PXR homodimer (NR concentration 270 nM)
Outline: as §1

[18] = tested on: RARa:RXR (NR concentration 270 nM, RXRa partner concentration 90 nM)
Outline: as §1

[19] = tested on: RARa homodimer (NR concentration 270 nM)
Outline: as §1

[20] = tested on: RARb:RXRa (NR concentration 270 nM, RXRa partner concentration 90 nM)
Outline: as §1

Row | Sequence | PBM binding z-score [1] | PBM binding z-score [2] | PBM binding z-score [3] | PBM binding z-score [4] | PBM binding z-score [5] | PBM binding z-score [6] | PBM binding z-score [7] | PBM binding z-score [8] | PBM binding z-score [9] | PBM binding z-score [10] | PBM binding z-score [11] | PBM binding z-score [12] | PBM binding z-score [13] | PBM binding z-score [14] | PBM binding z-score [15] | PBM binding z-score [16] | PBM binding z-score [17] | PBM binding z-score [18] | PBM binding z-score [19] | PBM binding z-score [20]
1 | TCATATAGGTAAACAGTTGAAAGTCCGTAAGTTA | 1.56 | 1.2 | 0.508 | 1.15 | 0.267 | 1.76 | 1.53 | 2.91 | 3.95 | 3.49 | 4.45 | 3.32 | 1.41 | 0.905 | 1.35 | 1.03 | 0.634 | 1.35 | 1.47 | 0.681
2 | CCTACTTGGCCACGAAAGGTCATTGATTCAGTGA | 4.07 | 5.32 | 5.29 | 4.61 | 1.16 | 4.46 | 1.84 | 3.31 | 1.01 | 2.5 | 1.97 | 2.14 | 0.246 | 0.627 | 3.9 | 5.3 | 1.97 | 5.51 | 2.48 | 4.09
3 | ATCGAAAGGTCGAGGGTGAGTATACCCACCCGAA | 4.29 | 3.45 | 0.143 | 2.57 | 0.248 | 4.67 | 3.72 | 4.25 | 1.3 | 3.04 | -0.26 | 1.94 | 0.623 | 0.934 | 0.976 | 2.41 | -0.393 | 3.41 | 0.53 | 4.09
4 | GCGACTGGGGCAGCAGCAGGTTACCATAACTTAA | -0.536 | -0.657 | -0.621 | -0.287 | -1.12 | 0.405 | 0.4 | -0.0757 | -0.451 | -0.719 | 3.5 | 2.23 | -1.15 | -0.983 | -0.687 | -0.502 | -0.939 | -0.19 | -0.8 | 0.608
5 | GCGACTGGGACAAAGCAGGTTACCATAAGGTTGG | -0.198 | -0.314 | -0.305 | -0.479 | -0.971 | 0.611 | 0.76 | 0.524 | -0.332 | -0.0419 | 2.44 | 1.83 | -0.413 | -1.3 | 0.0292 | 0.0506 | -0.224 | 0.493 | -0.37 | 0.0729
6 | CGGACTAGGTCATCCAGGACAGTGAATACATTGA | 3.64 | 2.45 | 0.39 | 1.81 | -0.227 | 4.22 | 6.64 | 5.63 | 3.03 | 4.87 | 7.5 | 7.58 | 1.52 | 0.792 | 1.9 | 1.59 | 0.944 | 1.89 | 0.179 | 3.49
